This note sets out measurements from the supplement of paper PMC10670038.

Counter-ions that a name gives are not always drawn. ± gives the standard deviation of the averaged measurements. Over roughly 2,000 compounds, “relative cell viability vs DMSO, compound + 0.2 uM CuET” has its median near 1; the lowest 2% begin near 0.25. Many of the other results were omitted from the sample, so the lowest values are more common in it than they were.

For this assay, the system named is TE10. The assay is described as follows: relative cell viability vs DMSO, compound + 0.2 uM CuET (fraction); TE10 is an esophageal squamous carcinoma line; higher = less cytotoxic. To be noted: 2 µM; co-treatment: CuET (bis(diethyldithiocarbamate)copper) 0.2 uM; 48 h. The protocol: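 TE10 ESCC cells (1,000/well, 384-well plates) were treated with Selleck bioactive library compounds at 2 uM combined with 0.2 uM CuET (copper diethyldithiocarbamate) for 48 h. Viability was read by CellTiter-Glo and expressed relative to DMSO wells. Two technical replicates (A, B).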
As for `CCN1CCN(C(=O)Cc2ccc(Nc3ncc(F)c(Nc4ccc(C(=O)Nc5ccccc5Cl)cc4)n3)cc2)CC1` [Aurora A Inhibitor I], the relative cell viability is 0.182 ± 0.01. Turning to `Cc1cc(C(=O)CN2CCCC2)c(C)n1-c1ccc(F)cc1`, the relative cell viability worked out at 0.959 ± 0.085.

For the compound `C[C@@H]1CC[C@H]2[C@@H](C)C(=O)O[C@@H]3O[C@@]4(C)CC[C@@H]1[C@]32OO4` [Artemisinin], the relative cell viability is 1.08 ± 0.11.

Turning to `NCC(O)c1ccc(O)cc1` (racemic) [(+,-)-Octopamine HCl], the relative cell viability came to 0.697 ± 0.56. Take `CC(=O)OC12COC1CC(O)C1(C)C(=O)C(O)C3=C(C)C(O)CC(O)(C(OC(=O)c4ccccc4)C21)C3(C)C` (stereo not given) [10-Deacetylbaccatin-III]: the relative cell viability amounted to 0.849 ± 0.011. Regarding `CC1=C(O)C(=O)C=C2C1=CC=C1[C@@]2(C)CC[C@@]2(C)[C@@H]3C[C@](C)(C(=O)O)CC[C@]3(C)CC[C@]12C` [Celastrol], the relative cell viability is 0.154 ± 0.0064. Consider `CC(C)=CCC[C@]1(C)C=Cc2c(O)c3c(c(CC=C(C)C)c2O1)O[C@]12C(=C[C@@H]4C[C@H]1C(C)(C)O[C@@]2(C/C=C(/C)C(=O)O)C4=O)C3=O` [Gambogic Acid], for which the relative cell viability stood at 0.2853 ± 0.00092. On to `O=c1cccc2n1C[C@@H]1CNC[C@H]2C1` [Cytisine], for which the relative cell viability turned out to be 1.07 ± 0.033.

As to `C=C[C@H]1CN2CC[C@H]1C[C@H]2[C@H](O)c1ccnc2ccccc12` [Cinchonidine], the relative cell viability was 1.03 ± 0.057. Turning to `N#CC(C#N)=Cc1ccc(O)c(O)c1`, the relative cell viability was found to be 0.937 ± 0.14.
